# Only some compounds are listed: those with a hit (about 1.8% of all), similar ones and a draw of the others.
# RN4220 kill = S. aureus RN4220 growth inhibition | inhibition, % (test concentration not listed) | OD600, 16 h | 330,000 compounds, 0.33% hits; in the data active means inhibition above about 85%;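 further: plate controls were untreated cells for no effect and reference antibiotic for full effect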
# Mtb hypoxia inh = inhibitors of hypoxia-regulated fluorescent reporter in Mycobacterium tuberculosis | fluorescence inhibition, % (concentration not given with the values) | 300,000 compounds, 0.1% hits | M. tuberculosis hypoxia-regulated fluorescent reporter, fluorescence; in the data active means fluorescence inhibition mostly above about 23%, no sharp cut-off; inactive means mostly below about 17%
# PriA SSB inh = K. pneumoniae PriA-SSBct interaction inhibition; AlphaScreen SSBct-PriA binding, biotinylated peptide; inhibition, % at 33 µM; 430,000 compounds, 0.6% hits; AID 1272365; in the data active means inhibition mostly above about 37%, no sharp cut-off; inactive means mostly below about 20%;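 further: plate controls were negative control peptide for no effect and reference peptide for full effect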
# PfHsp40 rescue = compounds rescuing yeast from Plasmodium falciparum HSP40 toxicity | S. cerevisiae expressing PfHsp40, growth rescue, ATP luminescence | growth rescue, % at 12.5 µM | 340,000 compounds, 0.68% hits; in the data active means growth rescue above about 28%, passing the limit was not always enough; inconclusive means no clear call, values can overlap the other calls;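 further: yeast W303a lacking pdr1 and pdr3 grown in galactose medium; growth measured after three days at 30 °C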
# Sa ugtP lethal = growth inhibition of S. aureus ugtP deletion strain | S. aureus RN4220 ugtP deletion, OD600 growth, 16 h | growth inhibition, % (test concentration not listed) | 330,000 compounds, 0.54% hits; in the data active means growth inhibition above about 68%;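 further: plate controls were untreated wells for no effect and antibiotic for full effect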
# DUSP3 inh = inhibitors of human VHR1 phosphatase (DUSP3); P51452; 290,000 compounds, 0.52% hits; recombinant VHR phosphatase, pNPP absorbance; inhibition, % at 13.3 µM; in the data active means inhibition above about 50%
# Target sequence (P51452 whole entry, looked up): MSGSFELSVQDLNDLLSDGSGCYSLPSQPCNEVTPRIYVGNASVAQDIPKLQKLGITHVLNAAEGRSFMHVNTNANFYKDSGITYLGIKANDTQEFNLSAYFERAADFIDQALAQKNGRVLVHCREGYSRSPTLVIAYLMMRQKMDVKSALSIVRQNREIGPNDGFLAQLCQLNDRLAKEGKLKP
# * hit, by the source's call; ? = inconclusive; · = no result given; ! = not active in a repeat.
SMILES,RN4220 kill,Mtb hypoxia inh,PriA SSB inh,PfHsp40 rescue,Sa ugtP lethal,DUSP3 inh
COCCN1C2=C(C(=O)CC(C)(C)C2)C(c2ccc(OC)c(OC)c2)C2=C1CC(C)(C)CC2=O,5.4,6.6,-0.3,-0.5,10.1,15.4
Cn1cc([C@@H](O)CNS(=O)(=O)c2ccc(OC(F)(F)F)cc2)c2ccccc21,·,·,7.0,·,·,·
CC(=O)c1cn(CCCCCCCn2cc(C(C)=O)c(=O)[nH]c2=O)c(=O)[nH]c1=O,2.0,1.1,0.4,-1.6,12.2,-2.8
O=C1CC(c2cccs2)SC(=Nc2ccccc2)N1c1ccccc1 (stereo unspecified),·,·,-18.0,·,·,·
O=C(N/N=C/c1cccc([N+](=O)[O-])c1O)c1cccs1,·,·,·,-0.2,·,56.2*
CC1CN(C(=O)CCC(=O)NCCCN2C(C)CCCC2C)c2ccccc2O1 (stereo unspecified),-9.6,8.3,-7.4,-2.4,4.7,52.8*
COCC(=O)Nc1ccc(Nc2ccc(C)nn2)cc1,·,·,-16.0,·,·,·
CCCc1cc(=O)oc2c(C)c(OCC(=O)c3ccc(N4CCCC4)cc3)ccc12,2.5,-2.1,-8.6,1.4,-10.8,57.9*
C#CCn1c(=NC(=O)c2cccc([N+](=O)[O-])c2)sc2cccc(C)c21,·,·,10.0,·,·,·
NS(=O)(=O)c1ccc(NC(=O)c2ccc(Cl)c(S(=O)(=O)NCc3ccco3)c2)cc1,-1.8,22.2*,-1.2,-0.3,3.4,·
CN1CCc2c(sc3c2C(=O)NC(c2ccccn2)N3)C1 (stereo unspecified),2.5,3.7,84.8*,0.2,1.1,-12.4
COP(=O)(OC)c1nc(-c2ccc(C)cc2)oc1N1CCCCC1,1.8,2.8,50.6*,1.9,1.5,-18.4
CCc1ccc(Nc2ccc(S(=O)(=O)N3CCOCC3)cc2[N+](=O)[O-])cc1,4.1,11.6,61.0*,1.0,3.5,38.4
NC(=NCCCCCCN=C(N)N=C(N)Nc1ccc(Cl)cc1)N=C(N)Nc1ccc(Cl)cc1,99.8*,·,28.6,·,100.4*,·
COc1cc(OC)c(C(=O)Nc2ccncc2)cc1OC,2.1,19.3,1.9,19.4,0.9,4.9
CCOC(=O)c1ccc(-c2c(-c3ccccc3OC)oc3ccccc23)cc1F,-5.5,10.3,-50.4,0.5,92.4*,·
Cc1nc(SCC(=O)c2cccs2)c2oc3ccccc3c2n1,29.4,6.9,-8.0,-1.0,-9.8,56.4*
COc1cccc(/C=N/NC(=O)c2nc(-c3ccccc3)cc(-c3ccccc3)n2)c1O,·,·,·,253.5*,·,28.2
Cc1ccccc1CS(=O)(=O)Cc1ccc(C(=O)N2CCC3(CC2)OCCO3)o1,-0.6,-1.4,-0.6,-0.3,-1.6,50.8*
O=C1CN(C(=O)COC(=O)c2c(F)cccc2Cl)c2ccccc2N1,5.7,30.3*,4.7,0.1,2.2,·
Cc1cccc(CSc2ncnc3c2cnn3Cc2ccccc2)c1,-8.0,5.2,-42.2,-0.2,98.1*,18.7
Cc1ccc(CCC(=O)Nc2ccc(Cl)c([N+](=O)[O-])c2)o1,·,·,48.0*,·,·,·
COc1ccc(S(=O)(=O)N(C)CC(=O)N2CCCCC2)cc1Cl,-6.4,19.5,6.7,-1.0,-1.3,-7.5
CC1=C(C(=O)OCc2ccc([N+](=O)[O-])cc2)N2C(=O)C(NC(=O)Cc3ccccc3)C2SC1 (stereo unspecified),2.2,0.0,-10.2,-1.1,0.2,23.3
CCOc1ccc(N2C(=O)N(c3cccc(C(F)(F)F)c3)C3CS(=O)(=O)CC32)cc1 (stereo unspecified),·,·,1.0,·,·,·
SMILES,RN4220 kill,Mtb hypoxia inh,PriA SSB inh,PfHsp40 rescue,Sa ugtP lethal,DUSP3 inh
O=C(c1ccccc1C(F)(F)F)N1CCN(c2ccc(-c3cccs3)nn2)CC1,·,·,26.0,·,·,·
CCCN1CCCc2cc(CCNC(=O)c3ccccc3)ccc21,·,·,56.5,·,·,·
CC(C)(C)n1nc(-c2ccc(F)cc2)c2c(N)ncnc21,3.4,3.6,2.3,454.5*,32.7,-11.2
CCN(CCNC(=O)C1CCCN(Cc2nc(-c3ccc(OC)cc3)oc2C)C1)c1ccccc1 (stereo unspecified),-5.9,-8.5,48.2*,-0.1,-8.5,3.6
COc1ccccc1-c1cc2c(=O)n(Cc3nc(-c4cccc(Br)c4)no3)ccn2n1,·,·,-5.0,·,·,·
CCOC(=O)c1sc(NC(=O)C(C)Sc2nnc(CNC(=O)c3ccc(OC)c(OC)c3)n2-c2ccc(F)cc2)c(C(=O)OCC)c1C (stereo unspecified),·,·,-10.0,·,·,·
COc1ccc(S(=O)(=O)Nc2ccc3ccccc3c2)cc1C,-1.1,8.5,-16.6,31.4*,19.9,-6.6
CCCCCCCNC(=O)C1(CC2CC(c3cccc(Br)c3)=NO2)CCN(C(=O)CCCCCBr)CC1 (stereo unspecified),·,·,-7.2,45.1*,·,·
Cc1[nH]n2c(=O)cc(-c3ccc([N+](=O)[O-])cc3)nc2c1-c1ccccc1,86.4*,·,30.4,0.2,75.5,·
COC(=O)[C@]1(Cc2ccccc2)N[C@H](CN(C)C(=O)c2ccc(C)cc2)[C@@H]2C(=O)N(Cc3ccccc3)C(=O)[C@@H]21,0.5,0.4,2.0,47.4*,2.8,·
O=C(CSc1cccc2cccnc12)Nc1ccc(C(=O)O)cc1,·,·,133.0*,·,·,·

# Assay outcomes from PubChem.
